The panel holds about 79,000 compounds, 15% with a hit somewhere; the sample as a whole holds those more often. A number with no mark means an inactive call. The source made the active and inactive calls. No stated cut-off is given here; in the data, active means growth inhibition above about 70%; inactive means the rest.

The record followed here is PubChem BioAssay (NCI).

Test [1] is described as follows: NCI Yeast Anticancer Drug Screen. Data for the rad50 strain (AID 155).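 Further: 0% = growth of vehicle-only cultures of the same strain.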 Particulars: S. cerevisiae rad50 strain growth inhibition; at 50.0 µM; stronger effect = higher value. The method, boiled down:
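Genetically altered yeast (DNA repair pathway); compound treatment; growth inhibition vs vehicle ctrl.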

Test [2] can be described thus: NCI Yeast Anticancer Drug Screen. Data for the mec2-1 strain (AID 157). Particulars: S. cerevisiae mec2-1 strain, at 50.0 µM, stronger effect = higher value. The method, boiled down: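 Yeast mec2-1 mutant treated with compound. Readout: growth inhibition vs vehicle controls.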
Test [3] in a line: NCI Yeast Anticancer Drug Screen. Data for the sgs1 mgt1 strain (AID 161).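 Further: 0% = growth of cultures given vehicle only.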 Particulars: S. cerevisiae sgs1 mgt1 strain, at 50.0 µM, stronger effect = higher value. An outline of the steps: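 Mutant yeast exposed to compound; growth scored against vehicle-only wells.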
Test [4] is described as follows: NCI Yeast Anticancer Drug Screen. Data for the cln2 rad14 strain (AID 165).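 Further: 0% = growth equal to vehicle treated cultures.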 Particulars: S. cerevisiae cln2 rad14 strain, at 50.0 µM, stronger effect = higher value. An outline of the steps: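 cln2 rad14 yeast strain; compound exposure; growth inhibition read vs vehicle controls.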
Test [5] is described as follows: NCI Yeast Anticancer Drug Screen. Data for the bub3 strain (AID 167). Particulars: S. cerevisiae bub3 mutant strain, at 50.0 µM, stronger effect = higher value. An outline of the steps:
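Yeast carrying a defined mutation is treated with each compound, and growth is compared with that of vehicle-exposed cells to give inhibition.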

The nature of test [6]: NCI Yeast Anticancer Drug Screen. Data for the mlh1 rad18 strain (AID 175). Particulars: S. cerevisiae mlh1 rad18 strain growth inhibition; at 50.0 µM; stronger effect = higher value. The method, boiled down: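 Yeast w/ defined DNA-repair lesions; compound exposure; growth vs vehicle controls → % inhibition.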

As to `O=C1CCN2C(=O)CCN12`, the growth inhibition in test [1] was 1.1%; in test [2], -10.2%; in test [3], 18.7%; in test [4] it was 14.8%; in test [5], 11%; in test [6], 2.35%.
With `CC(/C=C/c1ccccc1)=N\NC(=S)N/N=C(C)/C=C/c1ccccc1`, the growth inhibition in test [1] is 10.5%; in test [2] it was 37.6%; in test [3] it was 21.5%; in test [4], 9.3%; in test [5] it was 49.5%; in test [6] it was 11.1%.
Turning to `COc1cc(C2(C)SCCCS2)c(I)c(OC)c1OC`, the growth inhibition in test [1] is -8.55%; in test [2] it was -3.05%; in test [3] it was -8.15%; in test [4], 13.2%; in test [5], 2.85%; in test [6] it was -14.4%.
With `CC(C)C[C@H](NC(=O)[C@H](CCc1ccccc1)NC(=O)c1ccc2ccccc2n1)B(O)O`, the growth inhibition in test [1] was 60.8%; in test [2], 64.7%; in test [3], 55.5%; in test [4] it was 73.8% (active); in test [5], 84.7% (active); in test [6], 82.5% (active).
For `COC1C(O)=C2C(=O)OC(C)(O)/C=C/C=C\C=C/C=C/C(c3ccccc3)NC(=O)/C=C/C=C/C=C/C=C/C2(C)C1O` (stereo not given), the growth inhibition in test [1] is -1.7%; in test [2] it was -14.1%; in test [3], 3.3%; in test [4], 3.55%; in test [5], -9.3%; in test [6] it was 4.5%.
In the case of `Cn1c(=O)c2c(ncn2CCN2CCNCC2)n(C)c1=O`, the growth inhibition in test [1] is 13.8%; in test [2] it was -12.8%; in test [3] it was 0.2%; in test [4], -37.5%; in test [5], 25.4%; in test [6], 3.9%.
On to `COC(=O)CCCc1c[nH]c2ccccc12`, for which the growth inhibition in test [1] was 7.2%; in test [2], -9.8%; in test [3], -3.9%; in test [4] it was -0.95%; in test [5], 14.2%; in test [6], -1.05%.
In the case of `Cc1ccc2cc(C)c(C)cc2c1`, the growth inhibition was 30.6% in test [1]; -3.35% in test [2]; -10.8% in test [3]; 16.1% in test [4]; -2.6% in test [5]; 12.8% in test [6].
As to `CNC(=O)c1ccc[n+](CC(=O)NCc2ccccc2)c1`, the growth inhibition is -1.8% in test [1]; -11.3% in test [2]; -15.8% in test [3]; -2.25% in test [4]; -1.5% in test [5]; -15.6% in test [6].
Turning to `CCOC(=O)c1ccc(NC(=O)Oc2cc(C)c(Cl)c(C)c2)cc1`, the growth inhibition in test [1] is 7.8%; in test [2] it was -3.4%; in test [3] it was 2.65%; in test [4] it was 6.35%; in test [5] it was 14.9%; in test [6], -3.65%.
In the case of `CNCCS(=O)(=O)O`, the growth inhibition is 13.9% in test [1]; -3.05% in test [2]; 1.7% in test [3]; -6.3% in test [4]; 13.6% in test [5]; 9.25% in test [6].
`COC1CC(NC(C)=O)C(OC(C)=O)C(CN=[N+]=[N-])O1` (stereo not given): the growth inhibition in test [1] is 5.1%; in test [2], 9.3%; in test [3] it was 8%; in test [4], -11.4%; in test [5] it was -10.2%; in test [6], 6.4%.
With `CCn1c(=O)c2nc(SC)sc2n(-c2ccc(C)cc2)c1=O`, the growth inhibition in test [1] is -21.2%; in test [2] it was -0.6%; in test [3] it was -5.7%; in test [4] it was 9.7%; in test [5] it was 2%; in test [6] it was 20.9%.
For the molecule `O=C1N=C2SC(=S)NC(=S)N2NC12c1ccccc1-c1ccccc12`, the growth inhibition in test [1] was 30.1%; in test [2], -11.4%; in test [3] it was 31%; in test [4] it was 10.5%; in test [5], 16.4%; in test [6] it was 19.6%.
On to `CCOc1c(OC)ccc(C(C)=O)c1O`, for which the growth inhibition in test [1] is -17.8%; in test [2], -15.2%; in test [3], -22.1%; in test [4], -2.35%; in test [5], 3%; in test [6], -17.2%.
`CCCCOC(=O)NC(=O)c1cn(CCCOC(=O)CCCCCCCCC(=O)OCCCn2cc(C(=O)NC(=O)OCCCC)c(=O)[nH]c2=O)c(=O)[nH]c1=O`: the growth inhibition in test [1] is -23.2%; in test [2], -28.2%; in test [3], -32.8%; in test [4] it was 5.05%; in test [5] it was -5.85%; in test [6], -35.9%.
For `O=c1[nH]c2ccccc2c(O)c1O`, the growth inhibition is 24.4% in test [1]; 7.85% in test [2]; 22.9% in test [3]; 14.7% in test [4]; 1% in test [5]; -5.35% in test [6].
For `CSC(=Nc1nnc(-c2ccc([N+](=O)[O-])cc2)s1)SC`, the growth inhibition is 8.35% in test [1]; 1.2% in test [2]; -23.6% in test [3]; -11.6% in test [4]; -5.5% in test [5]; -47% in test [6].
Regarding `[N-]=[N+]=NC(=O)c1cnn(-c2ccccc2)c1N`, the growth inhibition in test [1] was 9.65%; in test [2], 18.9%; in test [3] it was 9.4%; in test [4], -27.4%; in test [5], 14.6%; in test [6], 2.2%.
In the case of `CC(C)CC(NC(=O)c1cc([N+](=O)[O-])cc([N+](=O)[O-])c1)C(=O)O` (stereo not given), the growth inhibition in test [1] was -2%; in test [2], -2.7%; in test [3] it was 16.1%; in test [4], 8.5%; in test [5] it was -41.2%; in test [6] it was -5.5%.
